Among the test systems are MAP3K15; MAP3K1; MAP3K2; MAP3K3; MAP3K4; MAP4K2; MAP4K3; MAP4K4; MAP4K5; MAPKAPK2; MAPKAPK5; MARK1; MARK2; MARK3; MARK4; MAST1.
Common to all, as to settings: concentration: 1 μM, replicates: in singlicate; n = 1
For the next experiment, the system named is T1, MEK1.
T1 construct: gene MAP2K1

The next experiment concerns T2, MEK2.
T2 construct: gene MAP2K2

The subject of a further experiment is T3, MEK3.
T3 construct: gene MAP2K3

The next experiment deals with T4, MEK4.
T4 construct: gene MAP2K4
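Note: KINOMEscan kinase panel screen.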

As for `COc1ccc(-c2coc3ccc(-c4nnc(SCc5ccc(OC)c(C(F)(F)F)c5)o4)cc23)cc1`, the “%Inh” value with MAP3K15 is listed as 0%; with MAP3K1, 0%; with MAP3K2, 10%; with MAP3K3 it was 0%; in the experiment on MAP3K4, 0%; with MAP4K2, 0%. Further, the “%Inh” value with MAP4K3 was 0%; in the experiment with MAP4K4, 6%; in the experiment on MAP4K5 it was 0%; in the experiment with MAPKAPK2 it was 0%; in the experiment with MAPKAPK5 it was 23%; with MARK1, 5%. For the same compound, the “%Inh” value in the experiment on MARK2 was found to be 2%; with MARK3, 0%; in the experiment with MARK4 it was 4%; in the experiment on MAST1, 13%; in the experiment on MEK1, 13%; with MEK2 it was 22%. The “%Inh” value was 10% in the experiment on MEK3 and 30% with MEK4.
`CCn1c(-c2nonc2N)nc2c(C#CC(C)(C)O)nc(OC[C@H](N)c3ccccc3)cc21` [GSK943949]: the “%Inh” value in the experiment with MAP3K15 is recorded as 0%; with MAP3K1, 0%; in the experiment on MAP3K2, 57%; with MAP3K3, 55%; in the experiment on MAP3K4, 1%; in the experiment on MAP4K2, 19%. Also, the “%Inh” value in the experiment with MAP4K3 turned out to be 11%; with MAP4K4, 8%; with MAP4K5 it was 40%; in the experiment on MAPKAPK2 it was 0%; in the experiment with MAPKAPK5 it was 7%; in the experiment on MARK1, 54%. Further, the “%Inh” value is listed as 0% in the experiment on MARK2; 0% in the experiment with MARK3; 37% with MARK4; 4% in the experiment on MAST1; 1% with MEK1; 0% in the experiment with MEK2. The “%Inh” value was determined as 69% with MEK3 and 15% in the experiment on MEK4.
As for `Nc1ncc(-c2cccnc2)c2scc(-c3ccc4c(c3)CCN4C(=O)Cc3ccccc3)c12` [GSK683281], the “%Inh” value with MAP3K15 amounted to 100%; with MAP3K1, 41%; in the experiment on MAP3K2 it was 56%; with MAP3K3, 18%; in the experiment on MAP3K4, 69%; in the experiment on MAP4K2 it was 23%. In addition, the “%Inh” value is 95.2% with MAP4K3; 8% with MAP4K4; 98.8% with MAP4K5; 24% in the experiment on MAPKAPK2; 0% in the experiment on MAPKAPK5; 0% in the experiment on MARK1. The “%Inh” value in the experiment with MARK2 stood at 0%; in the experiment with MARK3 it was 19%; with MARK4, 0%; with MAST1 it was 0%; in the experiment with MEK1, 0%; in the experiment on MEK2 it was 1%. The figures for the “%Inh” value with MEK3 and with MEK4 were 0% and 66%, respectively.
In the case of `CCc1ccc(-c2ccc3c(c2)-c2c(cnn2C)S(=O)(=O)N3C)cc1`, the “%Inh” value is given as 0% with MAP3K15; 34% with MAP3K1; 0% in the experiment on MAP3K2; 0% in the experiment on MAP3K3; 23% in the experiment with MAP3K4; 0% in the experiment on MAP4K2. Also, the “%Inh” value in the experiment on MAP4K3 stood at 3%; in the experiment on MAP4K4, 0%; with MAP4K5, 1%; with MAPKAPK2, 13%; with MAPKAPK5, 0%; in the experiment with MARK1 it was 0%. Moreover, the “%Inh” value in the experiment with MARK2 stood at 0%; in the experiment with MARK3 it was 3%; with MARK4, 7%; with MAST1, 0%; in the experiment on MEK1, 1%; with MEK2, 0%. Further, the “%Inh” value in the experiment on MEK3 amounted to 0%; in the experiment on MEK4 it was 6%.
On to `CN(c1ccc(NC(=O)Nc2cc(C(F)(F)F)ccc2F)cc1)c1ccnc(Nc2ccc(S(N)(=O)=O)cc2)n1` [GW809893], for which the “%Inh” value in the experiment on MAP3K15 is on record as 0%; in the experiment on MAP3K1, 33%; with MAP3K2, 7%; in the experiment with MAP3K3, 15%; with MAP3K4, 72%; with MAP4K2, 26%. Also, the “%Inh” value in the experiment on MAP4K3 worked out at 96.8%; in the experiment with MAP4K4, 97.7%; with MAP4K5 it was 99.2%; in the experiment on MAPKAPK2, 0%; in the experiment on MAPKAPK5, 0%; with MARK1, 7%. Besides, the “%Inh” value with MARK2 turned out to be 22%; in the experiment with MARK3, 2%; in the experiment on MARK4, 1%; with MAST1 it was 18%; in the experiment on MEK1, 0%; in the experiment with MEK2, 19%. The “%Inh” value in the experiment with MEK3 was 51%; in the experiment with MEK4, 67%.
`COc1cc(Nc2ncc3c(C)nc(-c4cc5ccccc5[nH]4)n3n2)cc(OC)c1OC` [GW869516]: the “%Inh” value with MAP3K15 was found to be 0%; with MAP3K1, 0%; in the experiment with MAP3K2 it was 0%; in the experiment with MAP3K3, 14%; with MAP3K4, 52%; in the experiment with MAP4K2, 0%. Besides, the “%Inh” value stood at 0% with MAP4K3; 19% with MAP4K4; 11% with MAP4K5; 0% in the experiment on MAPKAPK2; 0% in the experiment with MAPKAPK5; 16% with MARK1. In addition, the “%Inh” value with MARK2 is given as 11%; in the experiment on MARK3, 3%; in the experiment with MARK4 it was 22%; in the experiment on MAST1, 13%; in the experiment on MEK1 it was 0%; with MEK2, 0%. Besides, the “%Inh” value in the experiment with MEK3 and with MEK4 was 0% in each case.
On to `NCCCC(NC(=O)c1cc(Br)c(-c2ccnc3[nH]ccc23)s1)c1ccccc1.O=C(O)C(F)(F)F.O=C(O)C(F)(F)F` (centres unmarked) [GSK1287544], for which the “%Inh” value is given as 23% in the experiment with MAP3K15; 9% in the experiment with MAP3K1; 24% in the experiment with MAP3K2; 0% with MAP3K3; 9% in the experiment with MAP3K4; 31% in the experiment on MAP4K2. The “%Inh” value in the experiment on MAP4K3 is given as 4%; in the experiment with MAP4K4 it was 17%; with MAP4K5, 2%; with MAPKAPK2, 0%; in the experiment on MAPKAPK5, 0%; with MARK1, 0%. For the same compound, the “%Inh” value in the experiment with MARK2 worked out at 2%; with MARK3, 20%; in the experiment with MARK4, 4%; with MAST1, 0%; in the experiment on MEK1, 0%; in the experiment with MEK2, 0%. Besides, the figures for the “%Inh” value with MEK3 and in the experiment on MEK4 were 71% and 50%, respectively.
As for `CC(=O)Nc1nc2cnc(Nc3cc(NC(=O)c4cccc(C5(C#N)CC5)c4Cl)ccc3C)nc2s1`, the “%Inh” value with MAP3K15 came to 0%; in the experiment with MAP3K1 it was 0%; in the experiment with MAP3K2, 0%; in the experiment with MAP3K3 it was 0%; in the experiment with MAP3K4, 10%; with MAP4K2, 16%. For the same compound, the “%Inh” value in the experiment on MAP4K3 is 0%; with MAP4K4 it was 17%; in the experiment on MAP4K5, 0%; in the experiment with MAPKAPK2 it was 0%; in the experiment with MAPKAPK5 it was 0%; in the experiment with MARK1 it was 1%. Besides, the “%Inh” value stood at 19% in the experiment on MARK2; 0% with MARK3; 10% in the experiment with MARK4; 23% in the experiment with MAST1; 0% in the experiment with MEK1; 0% in the experiment on MEK2. Further, the “%Inh” value came to 0% in the experiment on MEK3 and 5% in the experiment with MEK4.
Turning to `COC(=O)Nc1nc2cc(Oc3ccc(NC(=O)Nc4cc(C(F)(F)F)ccc4F)cn3)ccc2[nH]1.Cl.Cl` [GW681170], the “%Inh” value is given as 0% in the experiment with MAP3K15; 11% with MAP3K1; 0% in the experiment on MAP3K2; 0% with MAP3K3; 9% in the experiment on MAP3K4; 0% in the experiment on MAP4K2. The “%Inh” value in the experiment with MAP4K3 was 3%; in the experiment with MAP4K4, 3%; in the experiment with MAP4K5, 0%; in the experiment with MAPKAPK2 it was 0%; with MAPKAPK5 it was 0%; in the experiment with MARK1 it was 0%. Further, the “%Inh” value with MARK2 is recorded as 0%; in the experiment on MARK3, 14%; in the experiment on MARK4, 0%; in the experiment with MAST1 it was 24%; in the experiment on MEK1, 0%; with MEK2, 2%. Moreover, the “%Inh” value stood at 7% in the experiment on MEK3 and 0% in the experiment on MEK4.
Take `COc1cc(Nc2nccc(-c3c(-c4cccc(NC(=O)c5c(F)cccc5F)c4)nn4ccccc34)n2)cc(OC)c1OC` [GSK323521]: the “%Inh” value with MAP3K15 is on record as 0%; with MAP3K1, 27%; in the experiment with MAP3K2 it was 56%; in the experiment on MAP3K3, 20%; in the experiment on MAP3K4, 65%; in the experiment on MAP4K2 it was 37%. Further, the “%Inh” value in the experiment with MAP4K3 is given as 71%; in the experiment on MAP4K4, 0%; in the experiment on MAP4K5, 70%; with MAPKAPK2, 24%; with MAPKAPK5, 3%; in the experiment on MARK1, 6%. Further, the “%Inh” value amounted to 0% in the experiment on MARK2; 51% with MARK3; 17% with MARK4; 0% with MAST1; 4% in the experiment with MEK1; 0% in the experiment with MEK2. Further, the figures for the “%Inh” value with MEK3 and in the experiment with MEK4 were 0% and 41%, respectively.
